Values joined by “and” are separate entries in the source; they are usually repeats but may differ in a detail not shown here. Equal entries are not always repeated. The campaign covered roughly 300,000 compounds. About 5,400 (1.8%) were called active. A call without a number means that no potency is given here. Inconclusive results (about 28%) are left out. The sample holds actives, similar compounds and a random draw of the others, so the mix is not that of the screen. The call rests on the fitted dose curve; tested in HEK293 cells.
Potency means the concentration at half of the fitted maximal effect.

The experiment is described as follows: qHTS for inhibitors of binding or entry into cells for Marburg Virus. The settings on record: Marburg virus pseudotyped entry inhibition, cell reporter; series mostly up to 37.8 µM. On the technique in general: In qHTS, concentration-response curves come from the screen itself.
Turning to `Cc1nc(-c2ccc(F)cc2)c(CC(=O)Nc2cc(S(=O)(=O)N3CCCCC3)ccc2C)s1`, the Potency entry was “inactive”. Turning to `O=C(C1CC(=O)N(c2ccc(Br)cc2)C1)N1CCCC1` (stereo unspecified), the Potency result was “inactive”. For `CSCCC(NS(=O)(=O)/C=C/c1ccccc1)C(=O)N1CCC(C)CC1` (stereo unspecified), the Potency entry is “inactive”.

Take `CCC(C)C(=O)Nc1ccccc1N1CCN(c2ccc(F)cc2)CC1` (stereo unspecified): the Potency was 12.6 µM (active). As to `CC(C)(C)NCC(O)COc1cccc2[nH]c(=O)[nH]c12` (stereo unspecified), the Potency result was “inactive”.

With `O=C(c1cc2cc(Br)cc(Br)c2oc1=O)N1CCOCC1`, the Potency result was “inactive”. For the compound `CCN1CCc2c(C#N)c(NCc3ccccc3)nc(NCCO)c2C1`, the Potency result was “inactive”.

As to `CC(CC(=O)Nc1ccc(F)cc1F)S(=O)(=O)c1ccc2c(c1)NC(=O)CO2` (stereo unspecified), the Potency entry was “inactive”. With `Cc1ccccc1N/N=C/c1ccc(N2CCOCC2)cc1` the entry was “inactive”; with `Cn1c(=O)c2c(O)c(C=NCC3CCCCC3)c(=O)n(C)c2n(C)c1=O`, “inactive”. In the case of `CC(C)c1ccc2c(c1)c(SC(C)(C)C)c(CC(C)(C)C(=O)O)n2Cc1ccc(Cl)cc1` it was 11.2 µM (active) and 6.51 µM (active). Regarding `CC(=O)Nc1ccc(S(=O)(=O)Nc2ccc(N3CCOCC3)c(F)c2)cc1`, the Potency entry is “inactive”. For the compound `COC(=O)c1ccc(COc2ccc(/C=N/NC(=O)C(=O)Nc3ccc(OC)cc3)cc2OC)o1`, the Potency result was “inactive”. Turning to `CCOc1cc(N2CCOCC2)c(OCC)cc1NC(=O)COc1cccc2cccnc12`, the Potency is 4.47 µM (active). On to `CC(C)(C)NCc1cc(Br)ccc1OC1CCCC1`, for which the Potency is 23.1 µM (active). Turning to `Cc1ccc(C(=O)Nc2ccc3c(c2)OCCO3)cc1S(=O)(=O)N1CCOCC1`, the Potency result was “inactive”. In the case of `Cn1c(Cc2cccs2)nnc1SCC(=O)Nc1ccccc1` it was “inactive”. On to `CC(NC(=O)c1cccc(S(=O)(=O)N2CCc3ccccc3C2)c1)c1ccco1` (stereo unspecified), for which the Potency entry was “inactive”. For the compound `COc1cc(CC(=O)Nc2nc(-c3ccc(F)c(F)c3)cs2)cc(OC)c1OC`, the Potency was 7.94 µM (active). With `Fc1ccc(N2CCN(Cc3ccc4c(c3)OCO4)CC2)cc1`, the Potency entry was “inactive”. As for `COc1ccc2nc(Nc3nc4cc5c(cc4s3)OCCO5)sc2c1`, the Potency result is “inactive”. On to `CCN(C(=O)COC(=O)c1c(C)nn(-c2ccccc2)c1Cl)c1c(N)n(Cc2ccccc2)c(=O)[nH]c1=O`, for which the Potency entry was “inactive”. Consider `Cc1cccc(NC(=O)C2CCN(C(=O)NC3CCCCC3)CC2)c1`, for which the Potency entry was “inactive”. `O=C(CNC(=O)C1COc2ccccc2O1)N/N=C/c1cc(Br)c(O)c(Br)c1` (stereo unspecified): the Potency entry is “inactive”. Consider `CCN(CC(=O)Nc1ccc(OC)cc1)C(=O)c1ccc(=O)n(Cc2ccccc2)n1`, for which the Potency result was “inactive”. As to `O=C(N/N=C/c1ccoc1)c1ccc(Cl)cc1Cl`, the Potency entry was “inactive”. Turning to `Cc1cccc(N2C(=O)C[C@@H](N3CCN(Cc4ccc(Cl)cc4)CC3)C2=O)c1`, the Potency entry was “inactive”. With `CC(C=Cc1ccccc1)=NNS(=O)(=O)c1ccc([N+](=O)[O-])cc1` the entry was “inactive”. For the compound `CCNc1nc(NCC)nc(N/N=C/c2ccc(O)c(OC)c2)n1`, the Potency entry is “inactive”. Regarding `O=C(Nc1nc(-c2ccc3c(c2)OCO3)cs1)c1ccncc1`, the Potency is 7.94 µM (active). With `CCOC(=O)N(Cc1ccccc1)C1CC1` the entry was “inactive”.

For the compound `COc1ccc(N2CC(C(=O)N[C@@H](C)C(=O)N3CCCCC3)CC2=O)cc1` (stereo partly specified), the Potency result was “inactive”.

`Cc1cc(C)c(S(=O)(=O)N(C)CC(=O)NCC2CCCO2)c(C)c1` (stereo unspecified): the Potency result was “inactive”. With `COc1ccccc1S(=O)(=O)c1c(C)cc(C)[nH]c1=O` the entry was “inactive”; with `Nc1ccc2c(c1)C(=Cc1cccnc1)c1ccccc1-2`, “inactive”. For the compound `COc1cccc2c1C(=O)c1c(O)c3c(c(O)c1C2=O)CC(O)(C(C)=NNC(=O)c1ccc(Cl)c(Cl)c1)CC3OC1CC(N)C(O)C(C)O1` (stereo unspecified), the Potency is 0.447 µM (active).

As for `CCNC(=O)CCc1nc(-c2ccc(C)cc2)no1`, the Potency result was “inactive”. `O=C1c2ccccc2C(=O)C1C(=O)C1CC1`: the Potency result is “inactive”. Regarding `Cc1noc(/C=C/N(C)C)c1S(=O)(=O)N1CCCC(C(=O)Nc2cccc(F)c2)C1` (stereo unspecified), the Potency entry was “inactive”. For `O=C(Nc1ccc(S(=O)(=O)N2CCCCCC2)cc1)c1c(F)cccc1F`, the Potency entry is “inactive”. Consider `CCOc1ccc(-c2nnc(-c3ccco3)o2)cc1`, for which the Potency was 6.51 µM (active).

Consider `COc1cc(/C=C2\C(=N)N3N=C(CC(=O)N4CCOCC4)SC3=NC2=O)cc(OC)c1OC`, for which the Potency entry is “inactive”. Consider `O=C1c2cccc3cccc(c23)C(=O)N1CCCCCc1n[nH]c(=S)o1`, for which the Potency entry is “inactive”. Turning to `COc1ccc2c(c1O)-c1cccc3c1[C@@H](C2)N(C)CC3`, the Potency was 1 µM (active). Consider `O=C1CCCCC(=O)c2ccccc2N1`, for which the Potency entry is “inactive”. For the compound `COc1ccc(-c2csc3ncnc(N4CCN(S(=O)(=O)c5ccccc5C#N)CC4)c23)cc1`, the Potency entry was “inactive”. As for `Cc1ccc(C)c(NC(=O)C2Cc3ccccc3CN2C(=O)OCc2ccccc2)c1` (stereo unspecified), the Potency is 2.51 µM (active). Regarding `Cc1cccc(Cn2c(SCCO)nc3c2c(=O)n(C)c(=O)n3C)c1`, the Potency result was “inactive”.

As for `O=C(/C=C/c1ccc(F)cc1)NCCNC(=O)/C=C/c1ccc(F)cc1`, the Potency result is “inactive”. `Cc1ccc(N2CC(C(=O)Nc3ccc(N(C)C)cc3)CC2=O)cc1Cl` (stereo unspecified): the Potency entry is “inactive”.

As to `O=C(COC(=O)c1cccnc1Cl)Nc1ccc(S(=O)(=O)N2CCOCC2)cc1`, the Potency result is “inactive”. As to `COc1ccc(CCn2nnnc2C(c2ccccc2)N2CCN(C)CC2)cc1OC` (stereo unspecified), the Potency entry is “inactive”. As for `CCN(CC)c1ccc(/C=N/Nc2nc(C)cc(C)n2)c(O)c1`, the Potency is 6.51 µM (active). On to `CNCC[C@H](Oc1ccc(C(F)(F)F)cc1)c1ccccc1`, for which the Potency was 10.3 µM (active) and 7.08 µM (active). For the compound `O=C(Nc1cc(S(=O)(=O)N2CCOCC2)ccc1N1CCOCC1)c1c(F)cccc1Cl`, the Potency result is “inactive”. Take `Cc1ccc(CSCC(=O)N(C)CC(=O)Nc2cccc(F)c2)cc1`: the Potency entry was “inactive”. As for `O=C(c1ccc(NS(=O)(=O)c2ccc3[nH]c(=O)[nH]c3c2)cc1)N1CCCCC1`, the Potency result is “inactive”. As for `C1CCC2=C(C1)CN1CCCC1=N2`, the Potency entry is “inactive”. In the case of `CCOc1ccc(C2NC(=S)NC3=C2CCc2ccccc23)cc1` (stereo unspecified) it was 7.94 µM (active). As to `N#C/C(=C1\CCCN1)c1nc(-c2ccccc2)cs1`, the Potency entry was “inactive”. As for `CSCCC(NC(=O)c1ccccc1)C(=O)N1CCN(Cc2ccc(Cl)cc2)CC1` (stereo unspecified), the Potency was 11.2 µM (active). Regarding `CCOc1ccc(CN2CCNC(=O)C2CC(=O)NCCCC2CCCC2)cc1` (stereo unspecified), the Potency entry is “inactive”. Take `O=C(Oc1cccc(C(=S)N2CCOCC2)c1)c1cccc(Cl)c1`: the Potency entry was “inactive”.

On to `CC(=O)c1c(OCC(=O)N(C)C2CCCCC2)ccc2c(C)cc(=O)oc12`, for which the Potency result was “inactive”.

Consider `C/C(=N/OC(=O)c1ccc(Br)cc1)c1ccc(C)cc1`, for which the Potency result was “inactive”. As to `CCN1CCN(Cc2c(O)ccc3oc(C)c(C(=O)Nc4ccc(C)cc4C)c23)CC1`, the Potency entry was “inactive”. For the compound `COc1ccccc1OCCNCC(O)COc1cccc2[nH]c3ccccc3c12` (stereo unspecified), the Potency was 11.6 µM (active). As to `COc1cccc(CNCCc2c[nH]c3ccccc23)c1OCc1ccccc1F`, the Potency is 7.3 µM (active). `Cc1ccc(C(=O)N/C(=C\c2cn(C)c3ccccc23)C(=O)N2CCN(C)CC2)cc1`: the Potency result was “inactive”. As for `COc1ccccc1NS(=O)(=O)c1ccc(C(=O)N2CCN(c3ccccc3O)CC2)cc1`, the Potency result was “inactive”. In the case of `O=C(CN1CCN(c2ccccc2)CC1)Nc1ccc(F)cc1` it was “inactive”. On to `COc1ccccc1C(=O)c1ccccc1C(=O)c1ccccc1`, for which the Potency result was “inactive”. As to `COc1ccc(S(=O)(=O)Nc2ccc(S(=O)(=O)N3CCCCC3)cc2)cc1OC`, the Potency entry was “inactive”. In the case of `O=C(NNC(=S)Nc1ccccc1)c1cccc(S(=O)(=O)N2CCOCC2)c1` it was “inactive”. As for `O=C(Nc1ccccc1Cl)/C(Cl)=C(\Cl)S(=O)c1ccccc1` (stereo unspecified), the Potency is 3.16 µM (active). As to `CCCc1cc(=O)[nH]c(SCC(=O)Nc2ccc(S(=O)(=O)N3CCCC3)cc2)n1`, the Potency result was “inactive”.

For `CC(C)CCNc1nc(N2CCCC2)c2c(c1C#N)CCN(C)C2`, the Potency is 7.3 µM (active). Regarding `CC(C)c1ccc(-c2noc(C3CCCN(S(C)(=O)=O)C3)n2)cc1` (stereo unspecified), the Potency entry was “inactive”. As for `CN(C(=O)CC1C(=O)NCCN1Cc1ccc2ccccc2c1)C1CCOCC1` (stereo unspecified), the Potency result was “inactive”.

With `CCC(=O)Nc1ccccc1N1CCN(S(C)(=O)=O)CC1`, the Potency entry is “inactive”.

`COc1cc(C(=O)NCC(=O)NCCSc2ccc(Br)cc2)cc(OC)c1OC`: the Potency entry is “inactive”. In the case of `CCN(CC)CCNc1ccc(Cl)cc1[N+](=O)[O-]` it was “inactive”. As to `CCN(CC(=O)Nc1c(F)cccc1F)C(=O)Cc1cccs1`, the Potency result was “inactive”. In the case of `O=C(CCl)NNc1cccc(Cl)n1`, the Potency entry was “inactive”. With `COC(=O)C1CCCCN1C(=O)c1ccc(OC2CCN(C(C)=O)CC2)c(OC)c1` (stereo unspecified) the entry was “inactive”; with `CCC(=C/c1sc2ccc3ccccc3c2[n+]1C)/C=C1\Sc2ccc3ccccc3c2N1C`, 3.55 µM (active); with `Cn1c(N)c(C(=O)COC(=O)/C=C/c2cccc(C(F)(F)F)c2)c(=O)n(C)c1=O`, “inactive”. On to `O=C(COc1ccc(Br)cc1F)NCC1(N2CCCCC2)CCCCC1`, for which the Potency was 10 µM (active).

For the compound `COc1ccc(OC[C@H]2CN3[C@@H](CC[C@@H](C)[C@@H]3c3ccc(Br)cc3)C(=O)O2)cc1`, the Potency entry was “inactive”. Turning to `CCOC(=O)c1ccc(N2C(=O)c3[nH]nc(-c4ccccc4)c3C2c2ccc(C(C)C)cc2)cc1` (stereo unspecified), the Potency result was “inactive”. Regarding `COc1ccccc1NC(=O)CCC(=O)N1CC(C)Oc2ccc(C)cc21` (stereo unspecified), the Potency entry is “inactive”.

With `COc1ccccc1OCC(O)CN1CCOCC1` (stereo unspecified), the Potency entry is “inactive”. Consider `CCOC(=O)c1ccc(NC(=O)CS(=O)(=O)c2cn(CC)c3ccccc23)cc1`, for which the Potency is 8.2 µM (active). In the case of `Cc1oc2ccc(O)c(CN3CCOCC3)c2c1C(=O)Nc1cccc(Cl)c1C`, the Potency entry was “inactive”. For the compound `COC1C(CO)OC(n2cnc3c(=S)nc(N)[nH]c32)C1O` (stereo unspecified), the Potency result was “inactive”. With `Cc1ccc2nc(Nc3ccccc3O)nc(-c3ccccc3)c2c1` the entry was “inactive”; with `COc1ccc(CCNC(=O)CSc2nc3[nH]ncc3c(=O)n2-c2cccc(C(F)(F)F)c2)cc1OC`, “inactive”. `COC(=O)C1(O)CC(C(C)C)=NN1C(=O)c1ccc(Cl)cc1` (stereo unspecified): the Potency result was “inactive”.

In the case of `Cc1ccc(C(=O)OCC(=O)N2CCCCCC2)cc1S(=O)(=O)N1CCOCC1`, the Potency entry is “inactive”. Consider `Cc1nn(Cc2ccccc2)c(C)c1NS(=O)(=O)c1ccccc1`, for which the Potency entry was “inactive”. With `CN(C)c1cc2c(Nc3ccc4c(cnn4Cc4ccccc4)c3)ncnc2cn1` the figure was 8.91 µM (active).

Values taken from PubChem BioAssay AID540276 (National Center for Advancing Translational Sciences (NCATS), 2011).
